PubChem BioAssay AID1159580 (chemical genetic matrix, 2015)
About 2,000 (36%) of roughly 5,500 compounds were called active. Roughly 18% stayed inconclusive and do not appear here. Cut-off read from the data, not from the text of the source: active = normalized growth mostly below about 0.91 (no sharp cut-off); inconclusive = no clear call, values can overlap the other calls; inactive = mostly above about 0.92. This is one part of the list.

Assay: chemical genetic growth profiling, strain panel (AID 1159580);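 note: tested at 20 µM; growth read once vehicle control cultures reached saturation at 30 °C; 1 = growth at the plate median or of vehicle wells; lower values mean less growth of the strain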
Conditions: S. cerevisiae deletion strains, growth OD

Measured: normalized growth

Cc1cn([C@H]2C[C@@H](N=[N+]=[N-])[C@@H](CO)O2)c(=O)[nH]c1=O
inactive: locus YAL040C, strain CLN3, hits give low values 1 | locus YER002W, strain NOP16, hits give low values 0.99 | locus YMR307W, strain GAS1, hits give low values 0.999 | locus YNL128W, strain TEP1, hits give low values 1.01 | locus YNL175C, strain NOP13, hits give low values 0.983 | locus YNL197C, strain WHI3, hits give low values 1 | locus YNL224C, strain SQS1, hits give low values 0.974 | locus YOR083W, strain WHI5 (second series), hits give low values 1.02 | locus YPL241C, strain CIN2, hits give low values 0.995
